This is an account of results in the supplement of paper PMC10849652.

About 7,900 targets were measured; listed, in parts, are those with a hit and a random draw of the rest. About 0.6% of all pairs of compound and target were hits. A number with no mark means an inactive call.

UniProt Q15910, sequence (Q15910 whole entry, looked up): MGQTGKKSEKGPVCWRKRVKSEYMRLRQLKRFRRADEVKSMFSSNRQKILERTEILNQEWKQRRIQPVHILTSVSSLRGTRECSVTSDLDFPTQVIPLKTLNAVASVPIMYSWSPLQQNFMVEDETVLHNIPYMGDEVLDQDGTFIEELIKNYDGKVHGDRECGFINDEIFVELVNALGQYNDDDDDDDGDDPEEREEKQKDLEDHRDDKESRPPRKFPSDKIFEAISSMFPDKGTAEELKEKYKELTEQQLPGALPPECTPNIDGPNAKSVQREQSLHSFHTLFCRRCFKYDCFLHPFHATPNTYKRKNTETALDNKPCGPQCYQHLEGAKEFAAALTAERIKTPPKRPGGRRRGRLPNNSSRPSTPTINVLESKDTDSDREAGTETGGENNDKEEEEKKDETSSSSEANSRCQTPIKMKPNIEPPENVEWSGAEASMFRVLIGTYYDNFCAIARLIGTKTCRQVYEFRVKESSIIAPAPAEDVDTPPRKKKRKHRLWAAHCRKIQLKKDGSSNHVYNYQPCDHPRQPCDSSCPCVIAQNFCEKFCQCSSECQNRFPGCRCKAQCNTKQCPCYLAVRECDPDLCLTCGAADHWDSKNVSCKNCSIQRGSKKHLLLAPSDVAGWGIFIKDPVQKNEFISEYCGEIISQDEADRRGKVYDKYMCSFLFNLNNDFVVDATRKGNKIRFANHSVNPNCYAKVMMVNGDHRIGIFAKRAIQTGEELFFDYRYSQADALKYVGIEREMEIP
UniProt Q6P1L5, sequence (Q6P1L5 whole entry, looked up): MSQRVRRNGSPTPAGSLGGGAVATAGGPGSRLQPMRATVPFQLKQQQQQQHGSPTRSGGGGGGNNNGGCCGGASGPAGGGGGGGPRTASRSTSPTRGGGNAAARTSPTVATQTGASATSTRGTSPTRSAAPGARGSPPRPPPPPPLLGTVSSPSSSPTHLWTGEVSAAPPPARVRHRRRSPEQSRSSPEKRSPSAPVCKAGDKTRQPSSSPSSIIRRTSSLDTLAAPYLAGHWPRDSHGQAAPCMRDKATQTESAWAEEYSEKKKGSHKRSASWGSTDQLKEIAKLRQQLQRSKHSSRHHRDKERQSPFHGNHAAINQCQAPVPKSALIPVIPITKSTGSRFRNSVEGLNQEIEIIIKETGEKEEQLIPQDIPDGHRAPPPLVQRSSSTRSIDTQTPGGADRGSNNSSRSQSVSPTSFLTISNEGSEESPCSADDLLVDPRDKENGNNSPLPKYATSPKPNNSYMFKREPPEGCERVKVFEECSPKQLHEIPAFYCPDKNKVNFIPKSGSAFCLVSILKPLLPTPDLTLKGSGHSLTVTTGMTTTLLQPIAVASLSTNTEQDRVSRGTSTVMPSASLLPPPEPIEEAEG
UniProt P50570, sequence (P50570 whole entry, looked up): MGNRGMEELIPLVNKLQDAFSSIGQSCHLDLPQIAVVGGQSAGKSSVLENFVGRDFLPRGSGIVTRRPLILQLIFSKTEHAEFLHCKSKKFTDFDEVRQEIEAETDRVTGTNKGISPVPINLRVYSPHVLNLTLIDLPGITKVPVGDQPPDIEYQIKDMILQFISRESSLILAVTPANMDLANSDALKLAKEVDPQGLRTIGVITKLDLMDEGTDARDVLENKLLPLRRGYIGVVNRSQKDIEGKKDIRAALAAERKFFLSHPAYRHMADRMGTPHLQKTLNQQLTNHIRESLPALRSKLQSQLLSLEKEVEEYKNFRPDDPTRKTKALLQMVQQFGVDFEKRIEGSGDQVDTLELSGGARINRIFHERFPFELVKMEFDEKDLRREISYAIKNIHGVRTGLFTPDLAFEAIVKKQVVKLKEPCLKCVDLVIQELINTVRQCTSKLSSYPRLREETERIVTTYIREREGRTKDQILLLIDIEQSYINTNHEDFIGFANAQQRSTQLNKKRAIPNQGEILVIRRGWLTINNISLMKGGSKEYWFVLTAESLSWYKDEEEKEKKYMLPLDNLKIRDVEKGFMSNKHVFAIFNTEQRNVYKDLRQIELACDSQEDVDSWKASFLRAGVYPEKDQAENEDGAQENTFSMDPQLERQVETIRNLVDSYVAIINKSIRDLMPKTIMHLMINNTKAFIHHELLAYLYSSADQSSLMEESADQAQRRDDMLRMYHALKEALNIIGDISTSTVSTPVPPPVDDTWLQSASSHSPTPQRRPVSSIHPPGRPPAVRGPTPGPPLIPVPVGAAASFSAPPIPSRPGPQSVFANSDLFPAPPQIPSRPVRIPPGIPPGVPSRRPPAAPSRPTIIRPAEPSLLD
UniProt Q16643, sequence (Q16643 whole entry, looked up): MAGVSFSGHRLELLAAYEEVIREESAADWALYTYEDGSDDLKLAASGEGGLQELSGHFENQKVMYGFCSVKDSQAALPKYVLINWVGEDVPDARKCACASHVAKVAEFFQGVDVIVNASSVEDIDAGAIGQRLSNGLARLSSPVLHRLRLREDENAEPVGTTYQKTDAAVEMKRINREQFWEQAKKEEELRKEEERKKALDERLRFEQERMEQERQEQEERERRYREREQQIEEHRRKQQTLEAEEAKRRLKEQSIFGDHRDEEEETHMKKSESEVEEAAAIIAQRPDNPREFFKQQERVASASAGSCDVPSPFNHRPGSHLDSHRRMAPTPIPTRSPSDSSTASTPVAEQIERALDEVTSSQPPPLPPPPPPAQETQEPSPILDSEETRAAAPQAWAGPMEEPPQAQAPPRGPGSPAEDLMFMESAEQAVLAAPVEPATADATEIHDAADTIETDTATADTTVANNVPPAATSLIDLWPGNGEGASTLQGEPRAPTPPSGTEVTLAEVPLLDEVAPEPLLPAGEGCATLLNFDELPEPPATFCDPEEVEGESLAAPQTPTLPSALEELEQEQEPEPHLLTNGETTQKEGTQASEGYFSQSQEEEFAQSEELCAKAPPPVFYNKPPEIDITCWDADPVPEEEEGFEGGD
UniProt P41091, sequence (P41091 whole entry, looked up): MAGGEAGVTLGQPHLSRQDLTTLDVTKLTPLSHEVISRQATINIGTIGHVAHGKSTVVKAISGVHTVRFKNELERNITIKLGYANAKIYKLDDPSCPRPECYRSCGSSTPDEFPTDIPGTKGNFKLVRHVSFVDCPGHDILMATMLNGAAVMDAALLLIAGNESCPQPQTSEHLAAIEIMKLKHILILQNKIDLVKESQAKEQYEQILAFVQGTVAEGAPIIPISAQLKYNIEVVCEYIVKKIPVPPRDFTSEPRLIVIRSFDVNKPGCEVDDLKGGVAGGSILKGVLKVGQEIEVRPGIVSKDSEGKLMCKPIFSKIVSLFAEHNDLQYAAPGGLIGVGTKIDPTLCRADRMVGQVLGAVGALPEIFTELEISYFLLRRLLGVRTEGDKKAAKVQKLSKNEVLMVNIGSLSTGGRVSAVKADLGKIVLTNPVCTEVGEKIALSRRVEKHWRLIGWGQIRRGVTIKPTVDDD
UniProt P32519, sequence (P32519 whole entry, looked up): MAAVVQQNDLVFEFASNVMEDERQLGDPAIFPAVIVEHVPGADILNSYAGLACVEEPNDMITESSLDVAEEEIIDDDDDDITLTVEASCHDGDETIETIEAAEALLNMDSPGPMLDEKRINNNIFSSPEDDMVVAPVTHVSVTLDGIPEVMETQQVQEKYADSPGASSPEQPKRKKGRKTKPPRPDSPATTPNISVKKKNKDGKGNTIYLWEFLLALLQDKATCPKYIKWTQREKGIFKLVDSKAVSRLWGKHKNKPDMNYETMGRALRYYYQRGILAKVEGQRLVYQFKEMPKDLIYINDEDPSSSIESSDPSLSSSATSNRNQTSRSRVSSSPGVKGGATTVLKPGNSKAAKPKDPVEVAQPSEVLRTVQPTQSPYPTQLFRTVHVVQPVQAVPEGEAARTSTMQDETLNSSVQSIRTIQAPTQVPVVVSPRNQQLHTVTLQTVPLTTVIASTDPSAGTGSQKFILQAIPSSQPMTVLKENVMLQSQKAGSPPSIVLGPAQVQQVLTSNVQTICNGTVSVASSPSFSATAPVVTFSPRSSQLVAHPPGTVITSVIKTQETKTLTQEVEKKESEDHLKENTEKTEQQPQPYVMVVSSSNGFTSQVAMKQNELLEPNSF
UniProt Q96GQ7, sequence (Q96GQ7 whole entry, looked up): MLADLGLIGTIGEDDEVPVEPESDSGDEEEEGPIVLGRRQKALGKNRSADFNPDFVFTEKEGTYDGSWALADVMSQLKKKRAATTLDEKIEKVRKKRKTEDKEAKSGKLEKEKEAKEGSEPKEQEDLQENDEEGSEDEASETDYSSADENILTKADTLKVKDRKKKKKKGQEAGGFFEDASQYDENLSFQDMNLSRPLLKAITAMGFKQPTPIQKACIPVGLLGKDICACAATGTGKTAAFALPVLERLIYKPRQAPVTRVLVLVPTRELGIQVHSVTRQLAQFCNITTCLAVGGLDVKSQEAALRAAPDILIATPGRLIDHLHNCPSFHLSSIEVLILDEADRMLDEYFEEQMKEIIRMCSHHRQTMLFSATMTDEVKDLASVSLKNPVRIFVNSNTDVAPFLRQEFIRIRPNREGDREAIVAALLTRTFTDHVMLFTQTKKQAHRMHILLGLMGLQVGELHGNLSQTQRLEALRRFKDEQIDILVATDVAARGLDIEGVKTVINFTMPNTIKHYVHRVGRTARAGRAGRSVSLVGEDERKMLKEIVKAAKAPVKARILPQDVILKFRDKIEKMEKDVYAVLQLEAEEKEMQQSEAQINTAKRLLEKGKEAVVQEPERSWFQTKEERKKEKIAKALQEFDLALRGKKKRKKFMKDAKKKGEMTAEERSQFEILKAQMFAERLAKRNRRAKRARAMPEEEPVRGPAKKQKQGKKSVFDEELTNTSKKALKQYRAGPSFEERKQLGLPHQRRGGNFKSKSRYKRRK
UniProt A1L3X0, sequence (A1L3X0 whole entry, looked up): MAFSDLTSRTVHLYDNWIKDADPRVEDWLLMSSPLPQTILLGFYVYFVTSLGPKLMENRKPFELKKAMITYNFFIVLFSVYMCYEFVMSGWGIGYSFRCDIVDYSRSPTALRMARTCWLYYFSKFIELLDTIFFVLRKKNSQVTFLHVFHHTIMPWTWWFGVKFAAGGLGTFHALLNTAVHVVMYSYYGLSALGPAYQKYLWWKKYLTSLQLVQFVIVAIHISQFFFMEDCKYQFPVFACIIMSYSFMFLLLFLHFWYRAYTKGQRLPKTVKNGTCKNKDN

Compound in the experiment: C/C(=N\NC(=O)C1=CC(=CC=C1)S(=O)(=O)N2CCOCC2)/C3=C(C=CC(=C3)Cl)O
Kind of experiment: log2 fold change, soluble protein after heating vs DMSO (PISA); higher = thermal stabilisation; K562 cells, 10 uM, 30 min; active = over 0.2 and 3.5 SD of the protein, either way, in both replicates (recomputed). Put shortly:
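Soluble protein was quantified by TMTpro 16plex LC-MS/MS after channel sums were equalised. It was obtained as the supernatant after 21,000xg for 90 min from pooled aliquots of K562 cells (2×10^6 cells/mL, 10 μM compound, 30 min) heated for 3 min across 48°C-58°C and extracted in PBS with 0.5% NP-40 at 4°C. Thermal stability values are relative to control samples and come from duplicates. They are given as log2 fold changes.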
With ERCC6 (UniProt Q03468), the log2 fold change is 0.06. Next, CUX1 isoform 3 (UniProt P39880): 0; ELOVL7 (UniProt A1L3X0): 0.062. Next, DUS3L (UniProt Q96G46): 0.025. The figure for EIF2S3 (UniProt P41091) is -0.041.

With EGR1 (UniProt P18146), the log2 fold change was 0.001. Next, DDX27 (UniProt Q96GQ7): -0.116; EED, A0A5F9ZI63: 0.049; ELF1 (UniProt P32519): -0.052.

As to EZH2 isoform 2 (UniProt Q15910), the log2 fold change is 0.129. Next, DNM2 (UniProt P50570): 0.065; EXOSC10 (UniProt Q01780): -0.86 (active). In the case of FAM117B (UniProt Q6P1L5), the log2 fold change is 0.053. Next, DBN1 isoform 3 (UniProt Q16643): -0.047; EIF4A1 (UniProt P60842): 0.049.

Turning to FAM241A (UniProt Q8N8J7), the log2 fold change is -0.005.
